Data from PubChem BioAssay.
For some of these results: Results with a measured potency or affinity are listed apart. Active and inactive are the calls of the source. Unless noted, no rule for the calls is given here.

Tests used:
[1] = antimalarial activity against Dd2 strain (AID 2302;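 active = growth inhibition above 50% at the single 2 µM test dose, taken to imply half-maximal potency below 2 µM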;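 also: 0% = DMSO untreated growth and 100% = chloroquine plus artemisinin killed control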); details: P. falciparum Dd2 in RBCs, LDH growth readout, 72 h; at 2 µM; active compounds read high
[2] = human hepatoma cell viability loss – ATP luminescence, cytotoxicity control for P. falciparum antimalarial project, primary screen (AID 2303;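 active = inhibition above 50%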;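 also: 0% = DMSO wells and 100% = digitonin-killed cells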); details: HepG2 viability, 24-48 h, at 10 µM, active compounds read high
[3] = biological target: L-lactate dehydrogenase (Plasmodium falciparum (isolate CDC / Honduras)) (UniProt Q27743); assay: PfLDH activity inhibition – cell lysate, 3D7 strain, counter-screen for P. falciparum growth inhibition project (AID 2304);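 also: 0% = vehicle and 100% = reference inhibitor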; details: P. falciparum 3D7 crude extract, LDH APAD/NBT absorbance; at 2 µM; active compounds read high
[4] = inhibition of 3D7 malaria parasite growth – strain 3D7 (AID 2306);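 also: 0% = DMSO wells and 100% = chloroquine plus artemisinin control wells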; details: P. falciparum 3D7 erythrocytic growth, LDH absorbance, 72 h; at 2 µM; active compounds read high
[5] = biological target: Calcium-dependent protein kinase 1 (Plasmodium falciparum (isolate 3D7)) (UniProt P62344); assay: PfCDPK1 kinase inhibitors, biochemical, TCAMS library (AID 1159585; cut-off not given, nearly all actives have IC50 up to about 0.98 µM;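 also: inhibitors leave more ATP so luminescence rises with inhibition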); details: recombinant PfCDPK1, Kinase-Glo ATP depletion luminescence
[6] = biological target: Plasmodium falciparum protein kinase 6 (PK6, PF3D7_1337100) (UniProt Q8IDW1); assay: PfPK6 kinase inhibitors, biochemical, TCAMS library (AID 1159586); details: recombinant PfPK6, Kinase-Glo ATP depletion luminescence
[7] = biological target: Protein kinase 7 (PK7), Plasmodium falciparum 3D7 (PF3D7_0213400) (UniProt Q7YTF7); assay: inhibition of Plasmodium PK7 catalytic activity – biochemical, TCAMS antimalarial set, Kinase-Glo luminescence (AID 1159587); details: recombinant PfPK7, Kinase-Glo ATP depletion luminescence
[8] = biological target: Calcium-dependent protein kinase 4 (Plasmodium falciparum (isolate 3D7)) (UniProt Q8IBS5); assay: PfCDPK4 kinase inhibitors, biochemical, TCAMS library (AID 1159588; cut-off not given, nearly all actives have IC50 up to about 0.91 µM); details: recombinant PfCDPK4, Kinase-Glo ATP depletion luminescence
Calcium-dependent protein kinase 4 (Plasmodium falciparum (isolate 3D7)), sequence (Q8IBS5 whole entry, looked up): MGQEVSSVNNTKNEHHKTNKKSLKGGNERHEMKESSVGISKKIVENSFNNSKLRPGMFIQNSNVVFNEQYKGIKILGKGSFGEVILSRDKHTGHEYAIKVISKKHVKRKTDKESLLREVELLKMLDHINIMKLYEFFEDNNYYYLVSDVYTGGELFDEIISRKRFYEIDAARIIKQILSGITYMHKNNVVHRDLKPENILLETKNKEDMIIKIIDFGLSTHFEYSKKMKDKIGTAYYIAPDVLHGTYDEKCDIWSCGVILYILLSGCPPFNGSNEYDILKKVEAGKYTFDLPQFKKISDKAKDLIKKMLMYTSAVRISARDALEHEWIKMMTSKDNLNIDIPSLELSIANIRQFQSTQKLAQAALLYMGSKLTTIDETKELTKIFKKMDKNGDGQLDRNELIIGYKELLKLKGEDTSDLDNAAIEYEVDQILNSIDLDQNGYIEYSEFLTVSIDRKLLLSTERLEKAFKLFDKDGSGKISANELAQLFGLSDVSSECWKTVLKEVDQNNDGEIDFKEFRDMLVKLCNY

L-lactate dehydrogenase (Plasmodium falciparum (isolate CDC / Honduras)), sequence (Q27743 whole entry, looked up): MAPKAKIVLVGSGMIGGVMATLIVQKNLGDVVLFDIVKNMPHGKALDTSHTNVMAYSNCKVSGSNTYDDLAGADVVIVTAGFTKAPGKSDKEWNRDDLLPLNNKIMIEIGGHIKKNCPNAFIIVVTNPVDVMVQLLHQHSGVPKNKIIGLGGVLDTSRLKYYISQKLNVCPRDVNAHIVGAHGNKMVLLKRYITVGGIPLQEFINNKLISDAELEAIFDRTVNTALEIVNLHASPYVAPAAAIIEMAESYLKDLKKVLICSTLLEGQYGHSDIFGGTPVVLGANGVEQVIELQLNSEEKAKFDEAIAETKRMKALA
Plasmodium falciparum protein kinase 6 (PK6, PF3D7_1337100), sequence (Q8IDW1 1-305): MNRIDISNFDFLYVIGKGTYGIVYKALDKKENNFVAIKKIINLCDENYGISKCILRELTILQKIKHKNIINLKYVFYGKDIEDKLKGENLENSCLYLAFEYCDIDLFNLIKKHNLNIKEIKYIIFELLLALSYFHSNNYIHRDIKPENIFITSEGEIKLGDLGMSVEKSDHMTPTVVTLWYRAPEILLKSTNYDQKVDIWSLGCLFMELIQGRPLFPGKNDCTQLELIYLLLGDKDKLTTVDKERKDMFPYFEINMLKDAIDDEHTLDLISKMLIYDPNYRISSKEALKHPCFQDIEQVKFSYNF
Protein kinase 7 (PK7), Plasmodium falciparum 3D7 (PF3D7_0213400), sequence (Q7YTF7 1-343): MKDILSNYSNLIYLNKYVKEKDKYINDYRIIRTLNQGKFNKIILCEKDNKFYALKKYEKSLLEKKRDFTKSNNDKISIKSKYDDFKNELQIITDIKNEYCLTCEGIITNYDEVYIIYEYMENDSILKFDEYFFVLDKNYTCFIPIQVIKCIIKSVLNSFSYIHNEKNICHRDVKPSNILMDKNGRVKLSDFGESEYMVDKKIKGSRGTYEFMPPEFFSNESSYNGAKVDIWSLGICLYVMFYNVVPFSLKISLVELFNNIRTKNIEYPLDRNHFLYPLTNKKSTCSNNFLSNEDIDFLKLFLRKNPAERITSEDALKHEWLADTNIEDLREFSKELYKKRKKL
Calcium-dependent protein kinase 1 (Plasmodium falciparum (isolate 3D7)), sequence (P62344 whole entry, looked up): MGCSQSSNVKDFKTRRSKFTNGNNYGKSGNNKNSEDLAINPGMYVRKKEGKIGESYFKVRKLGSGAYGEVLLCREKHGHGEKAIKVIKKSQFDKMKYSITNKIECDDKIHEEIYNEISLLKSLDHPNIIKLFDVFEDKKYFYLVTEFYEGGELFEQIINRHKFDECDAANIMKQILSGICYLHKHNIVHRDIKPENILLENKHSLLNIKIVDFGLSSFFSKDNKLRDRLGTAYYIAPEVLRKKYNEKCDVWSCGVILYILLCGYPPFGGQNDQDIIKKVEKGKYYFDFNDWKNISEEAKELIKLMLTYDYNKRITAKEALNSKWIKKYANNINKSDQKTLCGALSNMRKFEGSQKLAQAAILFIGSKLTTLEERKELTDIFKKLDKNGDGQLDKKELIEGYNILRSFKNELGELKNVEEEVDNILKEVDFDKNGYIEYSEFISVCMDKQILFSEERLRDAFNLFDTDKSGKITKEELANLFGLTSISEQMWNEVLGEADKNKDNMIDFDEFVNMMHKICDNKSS

Cc1cc(=O)c(C2CCC(c3ccc(Cl)cc3)CC2)c(C)[nH]1 (stereo not drawn)
inactive: inhibition [2] -13% | inhibition [3] 0% | outcome [5] | outcome [6] | outcome [7] | outcome [8]
active: growth inhibition [1] 70% | growth inhibition [4] 88%

Fc1cccc(COc2ccc(Nc3ncnc4sc(C#C[C@H]5CC[C@H](CN6CCOCC6)N5)cc34)cc2Cl)c1
active: growth inhibition [4] 92%
inactive: growth inhibition [1] 23% | inhibition [2] 16% | inhibition [3] -10% | outcome [5] | outcome [6] | outcome [7] | outcome [8]

COc1ccc(NC(=O)Nc2nc(-c3ccc(Cl)c(C)c3)cs2)cc1N1CCN(C)CC1
inactive: inhibition [2] 9% | inhibition [3] 0% | outcome [5] | outcome [6] | outcome [7] | outcome [8]
active: growth inhibition [1] 89% | growth inhibition [4] 99%

CCCc1cc(Cc2cnc(N)nc2N)cc2c1OC(C)C2C (stereo not drawn)
active: growth inhibition [4] 98%
inactive: growth inhibition [1] 0% | inhibition [2] 32% | inhibition [3] -3% | outcome [5] | outcome [6] | outcome [7] | outcome [8]

COc1cccc(CCc2c(CCNCCCCCCNCCc3ccccc3)ccc(OC)c2OC)c1
inactive: inhibition [3] 6% | outcome [5] | outcome [6] | outcome [7] | outcome [8]
active: growth inhibition [1] 69% | inhibition [2] 100% | growth inhibition [4] 100%

O=c1cc(NCCCCNCc2cccc(Cl)c2)[nH]c2ccccc12
inactive: growth inhibition [1] 41% | inhibition [2] 2% | inhibition [3] -3% | outcome [5] | outcome [6] | outcome [7] | outcome [8]
active: growth inhibition [4] 98%

CCOc1ccc(NC(=O)c2cccc(CN3CCCN(Cc4cccc(O)c4)CC3)c2)cc1
active: growth inhibition [4] 95%
inactive: growth inhibition [1] 23% | inhibition [2] 22% | inhibition [3] 0% | outcome [5] | outcome [6] | outcome [7] | outcome [8]

CCOC(=O)CCCOc1cc(Cc2cnc(N)nc2N)cc(OC)c1OC
active: growth inhibition [4] 97%
inactive: growth inhibition [1] 3% | inhibition [2] 12% | inhibition [3] -7% | outcome [5] | outcome [6] | outcome [7] | outcome [8]

O=[N+]([O-])c1nc(Br)n(Cc2ccc(Cl)cc2)n1
active: growth inhibition [1] 95% | growth inhibition [4] 96%
inactive: inhibition [2] -3% | inhibition [3] -1% | outcome [5] | outcome [6] | outcome [7] | outcome [8]

CCOc1cc2ncnc(Nc3ccc(OCc4ccccc4Br)c(OC)c3)c2cc1OCC
active: growth inhibition [1] 82% | growth inhibition [4] 100%
inactive: inhibition [2] 1% | inhibition [3] 1% | outcome [5] | outcome [6] | outcome [7] | outcome [8]

OCCN1CCN(Cc2ccc(-c3cccc(-c4nc5ccccc5[nH]4)c3)cc2)CC1
inactive: growth inhibition [1] 16% | inhibition [2] 32% | inhibition [3] 6% | outcome [5] | outcome [6] | outcome [7] | outcome [8]
active: growth inhibition [4] 96%

CC(C)CCCC(C)(C)NC[C@@H](O)[C@H](Cc1ccccc1)NC(=O)c1cc(NC(C)C)cc(N2CCCCS2(=O)=O)c1F
active: growth inhibition [1] 99% | growth inhibition [4] 98%
inactive: inhibition [2] 11% | inhibition [3] -3% | outcome [5] | outcome [6] | outcome [7] | outcome [8]

Cn1ccnc1CNC(=O)c1ccc(-c2cccc(-c3nc4ccc(C(F)(F)F)cc4[nH]3)c2)cc1
inactive: inhibition [2] 20% | inhibition [3] 3% | outcome [5] | outcome [6] | outcome [7] | outcome [8]
active: growth inhibition [1] 80% | growth inhibition [4] 101%

CCN(CCNC(=O)Cn1c(C)cc2cc([N+](=O)[O-])ccc21)c1cccc(C)c1
active: growth inhibition [1] 95% | growth inhibition [4] 97%
inactive: inhibition [2] -3% | inhibition [3] 6% | outcome [5] | outcome [6] | outcome [7] | outcome [8]

Cc1cccc2[nH]c(-c3cccc(-c4ccc(C(=O)NCc5nccn5C)cc4)c3)nc12
active: growth inhibition [4] 100%
inactive: growth inhibition [1] 9% | inhibition [2] 18% | inhibition [3] 1% | outcome [5] | outcome [6] | outcome [7] | outcome [8]

CCOc1c(CCNCCCCNCCc2ccc3ccccc3c2OCC)ccc2ccccc12
inactive: inhibition [3] -3% | outcome [5] | outcome [6] | outcome [7] | outcome [8]
active: growth inhibition [1] 87% | inhibition [2] 100% | growth inhibition [4] 94%

COCCn1c(-c2cccc(Cl)c2)nn(-c2ccc([N+](=O)[O-])cc2C#N)c1=S
active: growth inhibition [1] 100% | growth inhibition [4] 100%
inactive: inhibition [2] 7% | inhibition [3] 0% | outcome [5] | outcome [6] | outcome [7] | outcome [8]

CC(C)(C)CCN1CCC(CNC(=O)c2cc(-c3cccc(C(F)(F)F)c3)cs2)C1 (stereo not drawn)
inactive: growth inhibition [1] 13% | inhibition [2] 47% | inhibition [3] -1% | outcome [5] | outcome [6] | outcome [7] | outcome [8]
active: growth inhibition [4] 93%

COc1ccc(NC(=O)Nc2ccc(-c3ccccc3)cc2Cl)cc1N1CCN(C)CC1
active: growth inhibition [4] 90%
inactive: growth inhibition [1] 30% | inhibition [2] 40% | inhibition [3] 0% | outcome [5] | outcome [6] | outcome [7] | outcome [8]

FC(F)(F)c1ccc2c(C=Cc3ccncc3)c[nH]c2c1
inactive: inhibition [2] -12% | inhibition [3] -2% | outcome [5] | outcome [6] | outcome [7] | outcome [8]
active: growth inhibition [1] 76% | growth inhibition [4] 98%

CCCCCCn1c(Sc2ccc(C#N)c([N+](=O)[O-])c2)nnc1-c1cccs1
inactive: inhibition [2] 26% | inhibition [3] -4% | outcome [5] | outcome [6] | outcome [7] | outcome [8]
active: growth inhibition [1] 60% | growth inhibition [4] 97%

CC(C)(C)C(=O)Nc1ccc(C(=O)Nc2cccc(-c3nc4ccccc4[nH]3)c2)cc1
active: growth inhibition [1] 62% | inhibition [2] 56% | growth inhibition [4] 96%
inactive: inhibition [3] 1% | outcome [5] | outcome [6] | outcome [7] | outcome [8]

CCCCCCCCNCC(O)c1cc(-c2ccc(Cl)cc2)nc2cc(C)ccc12 (stereo not drawn)
active: growth inhibition [1] 99% | growth inhibition [4] 99%
inactive: inhibition [2] 0% | inhibition [3] -2% | outcome [5] | outcome [6] | outcome [7] | outcome [8]

O=C(Nc1ccc2c(c1)CCC2)N[C@H]1CCN(CCCCCNC(=O)[C@@H]2C[C@H]2c2ccc(Cl)c(Cl)c2)C1
active: growth inhibition [4] 86%
inactive: growth inhibition [1] -3% | inhibition [2] 37% | inhibition [3] 2% | outcome [5] | outcome [6] | outcome [7] | outcome [8]

O=C(Nc1ccc(-c2ccccc2)c(OCCN2CCNCC2)c1)c1ccc(-c2ccc(Cl)cc2)cc1
active: inhibition [2] 92% | growth inhibition [4] 96%
inactive: growth inhibition [1] 31% | inhibition [3] -8% | outcome [5] | outcome [6] | outcome [7] | outcome [8]

CC(C)(C)c1ccc(C(=O)N2CCC3(CC2)C(=O)N(CC(=O)NCC2CCCO2)CN3c2ccccc2)cc1 (stereo not drawn)
active: growth inhibition [1] 100% | growth inhibition [4] 100%
inactive: inhibition [2] 8% | inhibition [3] 0% | outcome [5] | outcome [6] | outcome [7] | outcome [8]

O=C(NCCCCN1CCC(c2ccc3c(c2OCC2COCO2)CCCC3)CC1)c1ccc(-c2ccc(C(F)(F)F)cc2)cc1 (stereo not drawn)
inactive: growth inhibition [1] 45% | inhibition [3] -2% | outcome [5] | outcome [6] | outcome [7] | outcome [8]
active: inhibition [2] 91% | growth inhibition [4] 99%

O=C(NC1CCCCN(Cc2ccccc2O)C1)c1cccc(Cl)c1 (stereo not drawn)
active: growth inhibition [4] 86%
inactive: growth inhibition [1] 30% | inhibition [2] 15% | inhibition [3] -4% | outcome [5] | outcome [6] | outcome [7] | outcome [8]

N#Cc1ccc2c(c1)CCN(CCC1CCC(NC(=O)/C=C/c3ccc4ccccc4c3)CC1)CC2 (stereo not drawn)
inactive: growth inhibition [1] 12% | inhibition [2] 20% | inhibition [3] 4% | outcome [5] | outcome [6] | outcome [7] | outcome [8]
active: growth inhibition [4] 97%

CCOc1ccc(NC(=O)c2cn3nc(-c4ccc(OCC)cc4)cc3nc2C2CCNCC2)cc1
inactive: growth inhibition [1] 39% | inhibition [2] 36% | inhibition [3] -11% | outcome [5] | outcome [6] | outcome [7] | outcome [8]
active: growth inhibition [4] 102%

Cc1cccc(Oc2cccc3[nH]nc(N)c23)c1
inactive: growth inhibition [1] -3% | inhibition [2] 6% | inhibition [3] -2% | outcome [5] | outcome [6] | outcome [7] | outcome [8]
active: growth inhibition [4] 85%

CCN(CC)CCCC(C)Nc1ccnc2[nH]c3ccccc3c12 (stereo not drawn)
inactive: growth inhibition [1] 38% | inhibition [2] 0% | inhibition [3] 6% | outcome [5] | outcome [6] | outcome [7] | outcome [8]
active: growth inhibition [4] 82%

COc1cc(Nc2ccnc3cc(-c4ccccn4)ccc23)cc(OC)c1OC
active: growth inhibition [4] 91%
inactive: growth inhibition [1] 0% | inhibition [2] -9% | inhibition [3] -1% | outcome [5] | outcome [6] | outcome [7] | outcome [8]

O=[N+]([O-])c1cc(C=NNc2nc3nonc3nc2Nc2ccc(F)cc2)c(Cl)cc1Cl
inactive: growth inhibition [1] 13% | inhibition [2] 5% | inhibition [3] -4% | outcome [5] | outcome [6] | outcome [7] | outcome [8]
active: growth inhibition [4] 98%

Oc1ccccc1N1CCN(c2ccc(-c3nc4ccccc4[nH]3)cn2)CC1
active: growth inhibition [1] 50% | growth inhibition [4] 97%
inactive: inhibition [2] -12% | inhibition [3] -2% | outcome [5] | outcome [6] | outcome [7] | outcome [8]

CC1(C)N=C(N)N=C(N)N1c1ccc(Br)cc1
inactive: growth inhibition [1] 4% | inhibition [3] 0% | outcome [5] | outcome [6] | outcome [7] | outcome [8]
active: inhibition [2] 52% | growth inhibition [4] 94%

CN(CCc1ccccn1)c1cccc2c1nc(-c1cccnc1)n2CCNCc1ccccc1
active: growth inhibition [1] 97% | growth inhibition [4] 90%
inactive: inhibition [2] 12% | inhibition [3] 2% | outcome [5] | outcome [6] | outcome [7] | outcome [8]

O=C(NCc1ccc(Cl)cc1)c1ccc(CN2CCCN(CC3CCCCC3)CC2)cc1
active: growth inhibition [4] 84%
inactive: growth inhibition [1] 5% | inhibition [2] 18% | inhibition [3] -3% | outcome [5] | outcome [6] | outcome [7] | outcome [8]

Cc1cc2ccc(-c3cccc(CN)c3)cc2nc1N
active: growth inhibition [4] 100%
inactive: growth inhibition [1] 1% | inhibition [2] -4% | inhibition [3] -6% | outcome [5] | outcome [6] | outcome [7] | outcome [8]

Nc1c2c(nc3ccc(NC(=O)CCCCCc4ccccc4)cc13)CCCC2
active: growth inhibition [4] 102%
inactive: growth inhibition [1] 36% | inhibition [2] 32% | inhibition [3] 4% | outcome [5] | outcome [6] | outcome [7] | outcome [8]

O=C(Cn1c(SCc2cccc(F)c2F)cc(=O)c2ccccc21)N(CCN1CCCCC1)Cc1ccc(-c2ccc(C(F)(F)F)cc2)cc1
inactive: inhibition [2] 41% | inhibition [3] -1% | outcome [5] | outcome [6] | outcome [7] | outcome [8]
active: growth inhibition [1] 82% | growth inhibition [4] 99%
